The source of these data is PubChem BioAssay AID651742 (Broad Institute, 2012).

Out of some 5,600 compounds screened, about 780 (14%) were called active. Roughly 3% stayed inconclusive and do not appear here. The list is a sample of the results. Unmarked numbers belong to inactive results.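 The calls were made as follows: active = mean signal decrease across replicates above about 35% based on untreated-well scatter, with enough replicates individually passing (limit read from the data); inconclusive = no rule stated though some were filed; inactive = the rest.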

The test is described as follows: cytotoxicity in mouse NIH/3T3 fibroblasts, confirmation, cytotoxicity control for T. cruzi proliferation inhibitor project, cell-based, cherry-pick, single point (AID 651742).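 Also: 0% = median of neutral control wells and 100% = median of positive control wells.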 Particulars: NIH/3T3 viability, CellTiter-Glo ATP luminescence, 90 h; at 8.35 µM; stronger effect = higher value.
In the case of `CC(C)CC#Cc1ccc2c(c1)O[C@H](CN(C)S(=O)(=O)c1cccc(F)c1)[C@@H](C)CN([C@@H](C)CO)S2(=O)=O`, the cytotoxicity (signal decrease) is 14.5%.

Regarding `C[C@@H]1CN([C@@H](C)CO)S(=O)(=O)c2ccc(C#Cc3ccccc3)cc2O[C@@H]1CN(C)C(=O)Nc1ccccc1`, the cytotoxicity (signal decrease) is 11.7%.

Turning to `O=C(C1CCCC1)N1CCCCN2[C@@H](CO)[C@H](c3ccc(-c4cccc(F)c4)cc3)[C@@H]2C1`, the cytotoxicity (signal decrease) was 25.5%.

Consider `CC(C)CC#Cc1ccc2c(c1)O[C@H](CN(C)Cc1ccccc1F)[C@@H](C)CN([C@@H](C)CO)S2(=O)=O`, for which the cytotoxicity (signal decrease) is -3.93%.

As for `C[C@H]1CCCCO[C@H](CN(C)Cc2ccccc2)[C@@H](C)CN([C@@H](C)CO)C(=O)c2cc(NC(=O)NC3CCCCC3)ccc2O1`, the cytotoxicity (signal decrease) is 12.5%.

On to `Cc1ccc(S(=O)(=O)Nc2ccc3c(c2)C(=O)N([C@@H](C)CO)C[C@@H](C)[C@H](CN(C)C(=O)Nc2cccc4ccccc24)OCCCC[C@H](C)O3)cc1`, for which the cytotoxicity (signal decrease) was -10.9%.

On to `C[C@H]1CN([C@@H](C)CO)C(=O)Cc2cc(NC(=O)Cc3cn(C)c4ccccc34)ccc2O[C@@H]1CN(C)Cc1ccccc1`, for which the cytotoxicity (signal decrease) is -12.8%.

With `C[C@@H]1CN([C@H](C)CO)C(=O)c2cc(C#CC3CCCCC3)cnc2O[C@@H]1CN(C)C(=O)NC1CCCC1`, the cytotoxicity (signal decrease) was 26.3%.

Regarding `COc1ccc(S(=O)(=O)N(C)C[C@H]2Oc3c(NC(=O)Nc4cccc5ccccc45)cccc3C(=O)N([C@@H](C)CO)C[C@H]2C)cc1`, the cytotoxicity (signal decrease) is 19.4%.

Consider `COc1ccccc1-c1ccc2c(c1)O[C@@H](CN(C)C)[C@H](C)CN([C@H](C)CO)S2(=O)=O`, for which the cytotoxicity (signal decrease) is -9.91%.

As for `CC(C)CC#Cc1cnc2c(c1)C(=O)N([C@@H](C)CO)C[C@@H](C)[C@H](CN(C)C(=O)Cc1ccncc1)O2`, the cytotoxicity (signal decrease) was -12%.

As for `COc1ccccc1NC(=O)N1CCCCN2[C@H](C1)[C@H](c1ccc(-c3ccccc3)cc1)[C@@H]2CO`, the cytotoxicity (signal decrease) is 33.3%.

With `C[C@@H]1CN([C@@H](C)CO)S(=O)(=O)c2ccc(C#Cc3ccc(F)cc3)cc2O[C@H]1CN(C)C(=O)c1ccccn1`, the cytotoxicity (signal decrease) was 30%.

As to `Cc1cccc(-c2ccc([C@H]3[C@@H](CO)N4CCCCN(Cc5cncnc5)C[C@H]34)cc2)c1`, the cytotoxicity (signal decrease) was 17.8%.

Consider `COc1ccccc1C#Cc1ccc([C@@H]2[C@H](CO)N3CCCCN(C(=O)C4CC4)C[C@@H]23)cc1`, for which the cytotoxicity (signal decrease) is 17.7%.

With `N#C[C@@H]1[C@@H](c2ccc(/C=C/c3ccccc3)cc2)[C@@H](CO)N1C(=O)C1CC1`, the cytotoxicity (signal decrease) is 23.9%.

On to `COc1cccc(S(=O)(=O)N2CCCCN3[C@H](CO)[C@H](c4ccc(-c5ccncc5)cc4)[C@H]3C2)c1`, for which the cytotoxicity (signal decrease) is 9.65%.

In the case of `C[C@H]1CN([C@@H](C)CO)S(=O)(=O)c2ccc(C#CCN(C)C)cc2O[C@@H]1CN(C)Cc1ccc(F)cc1`, the cytotoxicity (signal decrease) was 48.1% (active).

Take `C[C@@H]1CN([C@@H](C)CO)C(=O)c2cc(NC(=O)Nc3cccc4ccccc34)ccc2O[C@H]1CN(C)Cc1ccc(Cl)c(Cl)c1`: the cytotoxicity (signal decrease) was 35.5% (active).

In the case of `C/C=C/c1ccc([C@H]2[C@H]3CN(S(=O)(=O)c4ccccc4)CCCCN3[C@H]2CO)cc1`, the cytotoxicity (signal decrease) is 20.3%.

With `O=C(C1CC1)N1CCCCN2[C@H](CO)[C@H](c3ccc(-c4cccc(F)c4)cc3)[C@H]2C1`, the cytotoxicity (signal decrease) was 2.61%.

Regarding `O=C(Cc1ccccc1)N1CC[C@H]2[C@H](CO)Nc3ccc(-c4ccccc4F)cc3[C@H]21`, the cytotoxicity (signal decrease) was -5.9%.

On to `C[C@@H]1CN([C@H](C)CO)S(=O)(=O)c2ccc(C#CCC3CCCC3)cc2O[C@H]1CN(C)C(=O)CC1CC1`, for which the cytotoxicity (signal decrease) was -5.41%.

Turning to `COc1ccccc1C#Cc1ccc([C@H]2[C@H](CO)N3CCCCN(C(=O)C4CCC4)C[C@@H]23)cc1`, the cytotoxicity (signal decrease) is 50.3% (active).

For `Cc1ccc(S(=O)(=O)Nc2ccc3c(c2)C(=O)N([C@H](C)CO)C[C@H](C)[C@H](CN(C)C(=O)Nc2ccc(F)cc2)OCCCC[C@H](C)O3)cc1`, the cytotoxicity (signal decrease) was -4.04%.

Turning to `C[C@H](CO)N1C[C@H](C)[C@@H](CN(C)S(=O)(=O)c2ccccc2)Oc2ncc(C#Cc3ccccc3F)cc2C1=O`, the cytotoxicity (signal decrease) was 37.2% (active).

For `Cc1cccc(-c2ccc([C@@H]3[C@@H](CO)N4CCCCN(S(=O)(=O)c5cccs5)C[C@H]34)cc2)c1`, the cytotoxicity (signal decrease) was 42.5% (active).

As for `C[C@H]1CN([C@@H](C)CO)C(=O)CCCn2cc(nn2)CO[C@H]1CN(C)C(=O)c1ccccc1`, the cytotoxicity (signal decrease) is 10.9%.

`C[C@@H]1CCCCO[C@@H](CN(C)CC2CC2)[C@H](C)CN([C@H](C)CO)C(=O)c2cc(NC(=O)C3CCCCC3)ccc2O1`: the cytotoxicity (signal decrease) is -17.8%.

With `C[C@@H]1CCCCO[C@@H](CN(C)S(=O)(=O)c2ccc(Cl)cc2)[C@H](C)CN([C@@H](C)CO)C(=O)c2cc(NC(=O)Cc3ccccc3)ccc2O1`, the cytotoxicity (signal decrease) is 0.0515%.

As for `C[C@H](CO)N1C[C@H](C)[C@@H](CN(C)C(=O)Nc2ccnc(N3CCOCC3)c2)OCc2ccccc2-c2ccccc2C1=O`, the cytotoxicity (signal decrease) is 5.45%.

Regarding `N#C[C@@H]1[C@@H](c2ccccc2)[C@@H](CO)N1C(=O)Cc1ccccc1`, the cytotoxicity (signal decrease) is 20.6%.

Turning to `C[C@H](CO)N1C[C@H](C)[C@H](CN(C)Cc2cccnc2)Oc2cc(C#CC3CCCC3)ccc2S1(=O)=O`, the cytotoxicity (signal decrease) is 32%.

On to `C[C@H](CO)N1C[C@H](C)[C@H](CN(C)C(=O)Nc2ccc(C(F)(F)F)cc2)OCCCC[C@H](C)Oc2ccc(NC(=O)C3CCCCC3)cc2C1=O`, for which the cytotoxicity (signal decrease) was -27%.

Turning to `O=C(C1CCC1)N1CCCCN2[C@H](CO)[C@H](c3ccc(-c4ccncc4)cc3)[C@@H]2C1`, the cytotoxicity (signal decrease) is -4.89%.

Regarding `C[C@@H]1CN([C@H](C)CO)C(=O)c2cccc(NC(=O)c3cnccn3)c2O[C@@H]1CN(C)Cc1ccc(C(=O)Nc2ccccc2N)cc1`, the cytotoxicity (signal decrease) is 32.5%.

As for `OC[C@@H]1[C@H](c2ccc(C#Cc3ccccc3)cc2)[C@@H]2CN(Cc3cncnc3)CCCCN12`, the cytotoxicity (signal decrease) was 41.5% (active).

Take `COc1ccc(S(=O)(=O)Nc2ccc3c(c2)C(=O)N([C@H](C)CO)C[C@@H](C)[C@@H](CN(C)CC2CCCCC2)OCCCC[C@@H](C)O3)cc1`: the cytotoxicity (signal decrease) was 33.5%.
